The whole screen tested about 2,200 compounds, of which about 480 (22%) were called active. No rule for the calls is given here. These entries were drawn from the full list. Entries with a potency or affinity are not part of this list.
Assay: S. Typhimurium GFP fluorescence dose response in modified counterscreen for PhoP regulon inhibitor project (AID 1981)
Details: 4 h; series mostly up to 150 µM

| SMILES | outcome |
| --- | --- |
| COc1ccc(N(CC(=O)Nc2ccccc2SC)S(C)(=O)=O)cc1OC | inactive |
| Nc1cc(N)nc(SCc2cc(=O)oc3cc4c(cc23)CCC4)n1 | inactive |
| Nc1nnc(Sc2ccc(Cl)cc2[N+](=O)[O-])s1 | inactive |
| CCN(CC)S(=O)(=O)c1ccc2[nH]cc(C(=O)NCCc3ccccc3)c(=O)c2c1 | inactive |
| O=C(CSc1nccc(=O)[nH]1)N1c2ccccc2CCc2ccccc21 | inactive |
| O=C(CSc1nc(Nc2ccccc2)nc(N2CCOCC2)n1)Nc1ccc([N+](=O)[O-])cc1 | inactive |
| Cc1cc(=O)oc(C)c1C(=O)NCc1cccnc1 | inactive |
| O=C(NNc1nc(-c2ccccc2)cs1)c1ccco1 | inactive |
| COc1ccc(Cl)cc1Nc1nc(-c2sc(NC(=O)c3ccco3)nc2C)cs1 | inactive |
| Cc1cc(C)cc(OC(=O)CS(=O)c2ccc(C(F)(F)F)cc2[N+](=O)[O-])c1 (centres undefined) | inactive |
| c1ccc2c(c1)[nH]c1c(N3CCCC3)ncnc12 | inactive |
| O=C(CCCNS(=O)(=O)c1ccccc1)NCc1ccco1 | inactive |
| O=Cc1cccn1Cc1ccccc1[N+](=O)[O-] | inactive |
| CCN1CCN(c2oc(COc3ccc(Cl)cc3)nc2C#N)CC1 | inactive |
| CCOC(=O)c1cnc2ccc(OCC)cc2c1N1CCN(c2ccccc2)CC1 | inactive |
| COc1ccc2cc(C#N)c(NC(C)C)nc2c1 | inactive |
| COc1cc(C2NC(=O)NC(c3ccccc3)=C2C(C)=O)ccc1OCC(=O)O (centres undefined) | inactive |
| CC1CCCC(C)N1/N=C/c1c[nH]c2ccc(Br)cc12 (centres undefined) | inactive |
| COc1cccc(N=Cc2c[nH][nH]c2=O)c1 | inactive |
| O=C(OCc1ccccc1)Oc1cncc(C(=O)O)c1 | inactive |
| COC(=O)c1ccc(C(=O)OC)c(NC(=O)COc2ccccc2OC)c1 | inactive |
| CC(=O)Nc1nc2nc(-c3ccccc3)cc(-c3ccccc3)n2n1 | inactive |
| CCOC(=O)C(/C=C(\C#N)C(=O)OCC)=C(/N)N1CCN(c2c(C)cccc2C)CC1 | inactive |

| SMILES | outcome |
| --- | --- |
| O=C(CCN1CCc2ccccc2C(c2ccccc2)C1)c1ccc2c(c1)OCCO2 (centres undefined) | inactive |
| CCCC(=O)c1c[nH]c(C(=O)NCCCN2CCOCC2)c1 | inactive |
| O=C(c1ccc(CSc2nc3ccncc3[nH]2)cc1)N1CCN(c2cccc(Cl)c2)CC1 | inactive |
| O=S(=O)(c1ccc(F)c2ccccc12)N1CCCCC1 | inactive |
| COc1ccc(-c2[nH]ncc2/C=C(\C#N)C(=O)NC2CC2)cc1 | inactive |
| COC(=O)C1=C(C)N(C)C(=O)/C1=C\c1ccco1 | inactive |
| COC(=O)c1ccc(NC(=S)NCCc2cccc(C)c2)cc1 | inactive |
| COc1ccc(S(=O)(=O)n2nc(OC(=O)c3ccccc3Br)cc2N)cc1 | inactive |
| CN(C(=O)C1CCOC1)c1nnc(-c2ccccn2)s1 (centres undefined) | inactive |
| O=C1NC(c2ccc3c(c2)OCO3)Oc2ccccc21 (centres undefined) | inactive |
| CCn1nnc(-c2ccccc2NS(=O)(=O)c2ccc(S(=O)(=O)N3CCCCCC3)cc2)n1 | inactive |
| Cc1cc(C(=O)N/N=C/c2ccc[nH]2)no1 | inactive |
| CC(C)CCNC(=S)Nc1ccc([N+](=O)[O-])cc1 | inactive |
| O=C(NC1CCN(C(=O)N2c3ccccc3Sc3ccccc32)CC1)c1ccco1 | inactive |
| Cc1cc(CNC(=O)Nc2ccc3c(c2)OCO3)nn1C | inactive |
| O=C(COc1ccc2ccccc2c1)N1CCN(CC2CC3C=CC2C3)CC1 (centres undefined) | inactive |
| COCC(=O)N(Cc1ccco1)c1nnc(C2CCOC2)s1 (centres undefined) | inactive |
| CCCc1nn(C)c2c1C(c1cccnc1)C(C#N)=C(N)O2 (centres undefined) | inactive |
| CCOC(=O)C1(S(=O)(=O)c2ccccc2)CCN(Cc2ccc(Cl)cc2)CC1 | inactive |
| O=C(CN1C(=O)c2ccccc2C1=O)N1CCN(c2ccccn2)CC1 | inactive |
| Cc1ccc(/C=C/c2nnc(-c3ccc(C)cc3)o2)cc1 | inactive |
| COc1ccc(C2CC(c3ccccc3)=NN2c2ccc(/C=N/NC(=O)c3ccncc3)cc2)cc1 (centres undefined) | inactive |
| CC(=O)n1cc(/C=N/NC(=O)c2sc(C)nc2C)c2ccccc21 | inactive |

| SMILES | outcome |
| --- | --- |
| COc1ccc(OCCn2cc(/C=N/NC(=O)c3ccncc3)c3ccccc32)cc1 | inactive |
| COc1ccc2ccccc2c1/C=N/NC(=O)c1sc(N)c(C#N)c1C | inactive |
| COc1ccc2c(c1)CC1(CN2C)C(=O)NC(=O)N(c2ccc(F)cc2)C1=O (centres undefined) | inactive |
| O=C1Nc2ccc(F)cc2C12SCCS2 | inactive |
| Cc1cc2ncn(CC(O)COc3cccc(C(=O)O)c3)c2cc1C (centres undefined) | inactive |
| COc1cc([N+](=O)[O-])ccc1NC(=O)CN(C)C | inactive |
| COc1cc([N+](=O)[O-])cc(/C=N/NC(=O)c2cccnc2)c1O | inactive |
| C#CC(C)(CC)NC(=O)c1cc(OC)c(OC)c(OC)c1 (centres undefined) | inactive |
| CC(C)(C)c1cc2cccnc2n1Cc1cccc(Cl)c1 | inactive |
| COc1ccc(Cl)cc1C(=O)Nc1ccc(NC(=O)c2ccco2)cc1 | inactive |
| O=C(O)CCc1nn2c3ccccc3n(CC(=O)c3ccccc3)c2nc1=O | inactive |
| Nc1c(-c2ccccc2)cnn1-c1cccc([N+](=O)[O-])c1 | inactive |
| Nc1ncncc1-c1ccc(Cl)cc1 | inactive |
| CCOC(=O)C1CCCN(C(=O)Cc2ccc(Cl)cc2)C1 (centres undefined) | inactive |
| CC1=CC(C)C2(CO)COC(c3ccccc3O)C1C2C (centres undefined) | inactive |
| CNc1nc(-c2ccccn2)nnc1-c1ccccc1 | inactive |
| Nc1nc(Nc2ccc(Cl)cc2)n[nH]1 | inactive |
| Cc1ccc2c(CN3CCC(C)CC3)cc(=O)oc2c1 | inactive |
| Cc1[nH]c2ccccc2c1C1=NNC(=Nc2ccc(F)cc2)SC1 | inactive |
| CCN1/C(=C/C(C)=C/c2sc3ccccc3[n+]2CC)Sc2ccccc21 | inactive |
| COc1ccc(C(=O)COc2nc(C)cc(C)c2C#N)cc1 | inactive |
| Cc1cc(-c2csc(NC(=O)c3ccc(S(=O)(=O)N(C)C)cc3)n2)c(C)n1-c1ccccc1 | inactive |
| CC1(C)CC(=O)c2c(nc3ccccc3c2N)C1 | inactive |

| SMILES | outcome |
| --- | --- |
| Cc1nn(-c2ccc(Cl)cc2)c2[nH]c(=O)c(CNCc3ccc4c(c3)OCO4)cc12 | inactive |
| CC(O)c1ccc(OCCN(C)c2ccccn2)cc1 (centres undefined) | inactive |
| Cc1cc(C)n(-c2ccc(C(=O)Nc3nc4ccccc4s3)cc2)n1 | inactive |
| CC(=O)c1c(N2CCN(C(=O)C3CCCO3)CC2)nc(=S)n(-c2ccccc2)c1C (centres undefined) | inactive |
| O=S(=O)(Cc1ccccc1Cl)N1CCN(Cc2ccc3c(c2)OCO3)CC1 | inactive |
| Cc1ccc(-n2c(C)cc(C3=NNC(=NC4CC4)SC3)c2C)cc1C | inactive |
| Cc1nc2ccccc2c(=O)n1/N=C/c1ccc(N(C)C)cc1 | inactive |
| c1ccc(Cc2nnc(-c3ccccc3)o2)cc1 | inactive |
| NCCCCCc1nnc(SCc2ccc(Cl)c(Cl)c2)o1 | inactive |
| O=C(c1ccc(-c2ccccc2)cc1)c1ccccc1C(=O)N1CCOCC1 | inactive |
| COc1ccc(N2CCN(C(=O)C3CCCO3)CC2)cc1 (centres undefined) | inactive |
| O=C(c1ccc(Cl)cc1Cl)C1(n2cncn2)Oc2ccccc2C1O (centres undefined) | inactive |
| Cc1cccc(-n2ncc3c(NCc4ccc5c(c4)OCO5)ncnc32)c1 | inactive |
| O=C1C2C3c4ccccc4C(c4ccccc43)C2C(=O)N1c1cccc2cccnc12 (centres undefined) | inactive |
| Brc1ccc2cccnc2c1 | inactive |
| Cc1ccc(C=Nc2ccccc2C(N)=O)cc1 | inactive |
| CCOc1c(Br)cc(CNCc2cccs2)cc1OC | inactive |
| Clc1ccc(Cn2ncc3c(NCc4ccco4)ncnc32)c(Cl)c1 | inactive |
| Cc1ccc(NC(=O)CCCSc2nc3ccccc3[nH]2)cc1 | inactive |
| O=C(Nc1cccnc1)c1cc(F)cc(F)c1 | inactive |
| Cc1cc(C)c2nc(NNC(=O)c3ccc(S(=O)(=O)N4CCCCC4)cc3)sc2c1 | inactive |
| COC(=O)c1sccc1NC(=O)C1C2C=CC(O2)C1C(=O)O (centres undefined) | inactive |
| Nc1ccc(C(=O)OCc2nc3ccccc3[nH]2)cc1 | inactive |

| SMILES | outcome |
| --- | --- |
| CCN1CCN(C(=O)c2ccc(COc3ccc(Cl)cc3)o2)CC1 | inactive |
| CCOc1ccc(/C=N/O)cc1 | inactive |
| CCOc1ccc(CCNC(=O)c2cc3sc(Cl)cc3n2C)cc1OCC | inactive |
| O=C(O)Cc1sc(Nc2ccc(Cl)cc2)nc1-c1cccs1 | inactive |
| S=C(c1ccc2c(c1)OCO2)N1CCCC1 | inactive |
| Cc1ccc(-c2n[nH]c(=S)n2/N=C/c2cc3c(cc2[N+](=O)[O-])OCO3)cc1 | inactive |
| O=c1[nH]c(SCc2nc3ccccc3c(=O)n2-c2ccccc2C(F)(F)F)nc2ccccc12 | inactive |
| CCC(OC(=O)C(NC(=O)c1ccccc1)c1ccccc1)C(=O)Nc1cc(C)on1 (centres undefined) | inactive |
| S=c1[nH]nc(Cc2cccc3ccccc23)o1 | inactive |
| Cc1ccc(S(=O)(=O)N2C(=O)CCC2C(=O)N2CCN(C)CC2)cc1 (centres undefined) | inactive |
| CN(C)c1nc(N)nc(Cn2ccnc2)n1 | inactive |
| CC(NCc1ccc(Cl)c(Cl)c1)C(O)c1ccccc1 (centres undefined) | inactive |
| CCCc1cc(C(=O)Cc2ccc(C(=O)OCC)o2)c(O)cc1O | inactive |
| COc1ccc(C(=O)Nn2c(SCC(=O)N3CCC(C)CC3)nc3ccccc3c2=O)cc1 | inactive |
| O=C(COc1ncnc2sccc12)N1CCN(S(=O)(=O)c2ccc(Cl)cc2)CC1 | inactive |
| O=S(=O)(c1ccc2c(c1)OCCO2)N1CCN(c2cccc(Cl)c2)CC1 | inactive |
| COc1ccc(N(C(=O)CCl)C(C(=O)NCCc2ccccc2)c2cccs2)cc1 (centres undefined) | inactive |
| S=C(Nc1ccc2snnc2c1)N1CCN(c2ccccn2)CC1 | inactive |
| CCn1c2ccccc2c2nnc(SCC(=O)Nc3ccc4c(c3)OCO4)nc21 | inactive |
| CCCn1c(SCC(=O)c2c(C)[nH]c(C)c2C(=O)OCC)nc2ccccc21 | inactive |
| Clc1ccc(CNc2ccc(CNc3ncn[nH]3)cc2)cc1 | inactive |
| COc1cc(CNc2ccc(CNc3ncn[nH]3)cc2)ccc1OCc1ccccc1 | inactive |
